Test results published in PubChem BioAssay (Tox21).
Results filed as inconclusive are left out. Activity calls are given as the source filed them. Unless noted, calls come from the whole dose curve; as a rule, active = well fitted curve in the direction sought with a large enough effect in the repeat runs; inconclusive = weak or mixed curves; inactive = no such curve, though single readings can be large; an effect the other way counts as inactive or inconclusive. Positions of bridges follow the written chain, without caps; N, C: chain ends. Non-standard residues stand in square brackets, D forms with d. Residues, ends and D or L forms follow the SMILES beside them. hArg = N=C(N)NCCCC[C@H](N)C(=O)O; Mpa = O=C(O)CCS

Columns and labels:
[1] = qHTS assay to identify small molecule antagonists of the TGF-beta/Smad signaling pathway - cell viability counter screen (AID 1346824); note: nearly all actives have a fitted effect of over 50% in size
Outline: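 SBE-bla HEK 293T cells were plated overnight at 37 C, then given compounds in DMSO plus TGF-beta1 (added as 0.25 ng/mL solution) for 5 hr. After the bla read, CellTiter-Glo was added to the same wells and luminescence read after 30 min at room temperature.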

[2] = qHTS assay to identify small molecule agonists of the TGF-beta/Smad signaling pathway - cell viability counter screen (AID 1346829); note: top concentration of the series differs between compounds; nearly all actives have a fitted effect of over 45% in size
Outline: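 Same-well cytotoxicity: CellTiter-Glo added after the 2 hr room-temperature beta-lactamase substrate step, luminescence measured 30 min later; cells had 5 hr of compound at 37 C.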

[3] = qHTS assay to identify small molecule agonists of the TGF-beta/Smad signaling pathway (AID 1346859; active = well fitted activation curve with a large enough effect in the signal ratio in the repeat runs, not every such curve was filed as active; the % refers to the signal ratio; note: series mostly up to about 77 µM)
Outline: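 Each well held 4,000 SBE-bla HEK 293T cells incubated overnight before compound addition; 5 hr later the cleavable FRET substrate went on for 2 hr at room temperature, and fluorescence was read at two emissions.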

[4] = target: Thyrotropin-releasing hormone receptor (Homo sapiens) (UniProt P34981); experiment: qHTS assay to identify small molecule antagonists of the thyrotropin-releasing hormone receptor (TRHR) signaling pathway (AID 1346877; active = well fitted inhibition curve with a large enough effect in the repeat runs, not every such curve was filed as active; note: series mostly up to about 51 µM)
Outline: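 Antagonist mode: after a 5 min room-temperature compound exposure, cells were stimulated with 1 nM (final) TRH. Dye-loaded TRHR-HEK293 cells were used, and calcium-dependent fluorescence was followed for 3 min, with 15-point titrations run in triplicate.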

[5] = target: Thyrotropin-releasing hormone receptor (Homo sapiens) (UniProt P34981); experiment: qHTS assay to identify small molecule agonists of the thyrotropin-releasing hormone receptor (TRHR) signaling pathway (AID 1346891; calls by dose curve; note: series mostly up to about 58 µM)
Outline: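 Screening of agonists relied on calcium signalling in HEK293 cells expressing human TRHR: dye loading 2 h at 37 °C preceded compound addition and a 3-min fluorescence time course.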

[6] = Human pregnane X receptor (PXR) small molecule agonists, qHTS cell viability counter screen (AID 1346977); note: nearly all actives have a fitted effect of over 50% in size
Outline: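 Tox21 qHTS format; PXR-Luc HepG2, 2,000/well, charcoal-stripped FBS 5%. Cpd exposure 24hr. Read: CellTiter-Fluor fluorescence, multiplexed with luciferase.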

[7] = Caspase-3/7 induction in HepG2 cells by small molecules, qHTS assay (AID 1346978); note: nearly all actives have a fitted effect of over 15% in size
Outline: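 Wild-type HepG2 cells (2,000/well) were settled 5 h at 37 C, 5% CO2, then exposed to compounds in DMSO for 17 h. Caspase-3/7 activity was read by luminescence 30 min after adding Caspase-Glo 3/7 reagent at room temperature.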

[8] = Caspase-3/7 induction in CHO-K1 cells by small molecules, qHTS cell viability counter screen (AID 1346979); note: nearly all actives have a fitted effect of over 35% in size; note: potency is the fitted concentration of half-maximal effect
Outline: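 CellTiter-Fluor viability check, qHTS format: wild-type CHO-K1, 16hr compound treatment, 1hr reagent incubation, fluorescence read.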

[9] = Caspase-3/7 induction in HepG2 cells by small molecules, qHTS cell viability counter screen (AID 1346981); note: series mostly up to about 92 µM; nearly all actives have a fitted effect of over 30% in size
Outline: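 CellTiter-Fluor fluorescence measured viability in the same wells used for Caspase-Glo 3/7. HepG2 (wild type) at 2,000 cells/well were pre-incubated 5 hr, dosed, and given reagent at 16 hr, with 1 hr further at 37C.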

[10] = target: Nuclear receptor subfamily 1 group I member 2 (Homo sapiens) (UniProt O75469); experiment: Human pregnane X receptor (PXR) small molecule agonists, qHTS assay (AID 1346982); note: nearly all actives have a fitted effect of over 35% in size; note: potency is the fitted concentration of half-maximal effect
Outline: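 Agonist mode: luminescence from ONE-Glo after 24 h compound exposure at 37C in HepG2 cells carrying hPXR-responsive CYP3A4 luciferase, plated in charcoal-stripped serum medium 5 h beforehand.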

[11] = target: Cytochrome P450 2D6 (Homo sapiens) (UniProt P10635); experiment: Cytochrome P450 Family 2 Subfamily D Member 6 (CYP2D6) small molecule antagonists: luciferase reporter qHTS assay (AID 1671196); note: nearly all actives have a fitted effect of over 50% in size; note: potency is the fitted concentration of half-maximal effect; for activity change, negative = inhibition: series mostly up to about 120 µM
Outline: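 CYP2D6 activity was followed as luminescence from its luciferin product after a 1 h NADPH-driven reaction at room temperature. Enzyme-substrate mix and compound were pre-incubated for 10 min, and the signal was read 20 min after adding detection reagent.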

[12] = target: Cytochrome P450 3A4 (Homo sapiens) (UniProt P08684); experiment: Cytochrome P450 Family 3 Subfamily A Member 4 (CYP3A4) small molecule antagonists: luciferase reporter qHTS assay (AID 1671201); note: nearly all actives have a fitted effect of over 50% in size; note: potency is the fitted concentration of half-maximal effect; for activity change, negative = inhibition: series mostly up to about 120 µM
Outline: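 Proluciferin-to-luciferin conversion by CYP3A4, NADPH-regenerated, 1 h RT; luminescence read as RLU. Ketoconazole as control.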

[13] = target: Cytochrome P450 2C19 (Homo sapiens) (UniProt P33261); experiment: Cytochrome P450 Family 2 Subfamily C Member 19 (CYP2C19) small molecule antagonists: luciferase reporter qHTS assay (AID 1671197); note: nearly all actives have a fitted effect of over 65% in size; note: potency is the fitted concentration of half-maximal effect; for activity change, negative = inhibition: series mostly up to about 120 µM
Outline: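 Quantitative high-throughput screen of the Tox21 library using CYP2C19 with proluciferin substrate. Reaction: NADPH regeneration, 37C, 1 h, after 10 min compound preincubation at room temperature. Readout: luminescence.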

[14] = target: Voltage-gated inwardly rectifying potassium channel KCNH2 (Homo sapiens) (UniProt Q12809); experiment: Human Ether-a-go-go-Related Gene (hERG) channel small molecule antagonists: fluorescence cell-based qHTS assay (AID 1671200)
Outline: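 Kinetic two-minute fluorescence traces, sampled at 1 s, were collected following thallium stimulus of U2OS cells (1000 per well) that had been cultured overnight at 37 C and loaded with FluxOR II.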

[15] = target: Cytochrome P450 2C9 (Homo sapiens) (UniProt P11712); experiment: Cytochrome P450 Family 2 Subfamily C Member 9 (CYP2C9) small molecule antagonists: luciferase reporter qHTS assay (AID 1671198)
Outline: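 CYP2C9 activity was measured with a P450-Glo proluciferin substrate. Enzyme–substrate mix was held with compound for 10 min at room temperature, then NADPH regeneration solution was added for 1 h at 37C. Luciferin product was read as luminescence.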

[16] = target: Cytochrome P450 1A2 (Homo sapiens) (UniProt P05177); experiment: Cytochrome P450 Family 1 Subfamily A Member 2 (CYP1A2) small molecule antagonists: luciferase reporter qHTS assay (AID 1671199); note: nearly all actives have a fitted effect of over 50% in size; note: potency is the fitted concentration of half-maximal effect; for activity change, negative = inhibition: series mostly up to about 120 µM
Outline: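 Luminescence from luciferin formed by CYP1A2 from a proluciferin substrate, read 20 min after detection reagent. Compound was pre-incubated 10 min with enzyme-substrate, and reaction started with NADPH regeneration solution for 1 h at room temperature; furafylline control.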

[17] = Caspase-3/7 induction in CHO-K1 cells by small molecules, qHTS assay (AID 1346980); note: nearly all actives have a fitted effect of over 15% in size
Outline: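 Wild-type cells were seeded at 1,500 per well and settled 5 hr at 37 C, 5% CO2, then exposed to DMSO-dissolved compounds for 17 hr. Caspase-Glo 3/7 reagent was added, and luminescence was read after 30min at room temperature.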

[18] = target: Nuclear receptor subfamily 1 group I member 2 (Rattus norvegicus) (UniProt Q9R1A7); experiment: Rat pregnane X receptor (rPXR) activation by small molecules, qHTS assay (AID 1346983); details: rPXR luciferase reporter cells, One-Glo luminescence, 24 h; active compounds read high; note: nearly all actives have a fitted effect of over 20% in size
Outline: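 Cell-based rPXR luciferase reporter assay, 2,000 cells per well, rested 5hr at 37 C before compound addition in DMSO, then 24 hr at 37 C. One-Glo reagent was added and luminescence read after 30 min at room temperature.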

[19] = target: Nuclear receptor subfamily 1 group I member 2 (Homo sapiens) (UniProt O75469); experiment: CYP3A4 induction through human pregnane X receptor (PXR) by small molecules, qHTS assay (AID 1346984); note: nearly all actives have a fitted effect of over 40% in size
Outline: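 Read-out is luminescence after One-Glo addition, following a 3 hr, 37C incubation with Luciferin-IPA CYP3A4 substrate (3uM final). Before that, compounds were on DPX-2 cells (HepG2 co-transfected with PXR element plus CYP3A4-promoter luciferase) for 24 hr at 37C.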
% is set by controls: 0 for no effect and ±100 for the full control effect.

Thyrotropin-releasing hormone receptor (Homo sapiens), sequence (P34981 whole entry, looked up): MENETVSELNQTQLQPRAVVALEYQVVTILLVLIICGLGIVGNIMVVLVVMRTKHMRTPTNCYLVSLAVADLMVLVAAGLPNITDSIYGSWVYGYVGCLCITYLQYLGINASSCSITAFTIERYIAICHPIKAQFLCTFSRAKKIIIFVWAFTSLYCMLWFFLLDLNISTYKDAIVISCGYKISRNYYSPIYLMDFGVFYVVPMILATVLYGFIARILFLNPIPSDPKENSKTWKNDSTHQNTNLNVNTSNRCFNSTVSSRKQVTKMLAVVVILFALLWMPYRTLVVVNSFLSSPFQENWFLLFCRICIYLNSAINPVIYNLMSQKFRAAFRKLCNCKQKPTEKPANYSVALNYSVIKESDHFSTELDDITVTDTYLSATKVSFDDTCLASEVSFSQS
Cytochrome P450 3A4 (Homo sapiens), sequence (P08684 whole entry, looked up): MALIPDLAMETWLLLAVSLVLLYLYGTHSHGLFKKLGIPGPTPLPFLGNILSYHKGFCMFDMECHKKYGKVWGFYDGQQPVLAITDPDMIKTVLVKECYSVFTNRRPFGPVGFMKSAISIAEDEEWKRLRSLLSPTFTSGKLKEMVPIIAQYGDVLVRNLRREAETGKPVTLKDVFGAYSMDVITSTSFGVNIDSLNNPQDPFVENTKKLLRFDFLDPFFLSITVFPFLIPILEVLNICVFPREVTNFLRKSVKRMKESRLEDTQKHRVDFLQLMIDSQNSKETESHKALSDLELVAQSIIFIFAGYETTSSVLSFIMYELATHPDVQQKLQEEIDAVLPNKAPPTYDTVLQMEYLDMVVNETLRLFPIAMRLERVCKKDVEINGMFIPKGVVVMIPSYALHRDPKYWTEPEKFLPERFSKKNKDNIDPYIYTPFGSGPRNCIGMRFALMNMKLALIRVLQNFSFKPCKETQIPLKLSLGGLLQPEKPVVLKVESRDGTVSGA
Voltage-gated inwardly rectifying potassium channel KCNH2 (Homo sapiens), sequence (Q12809 whole entry, looked up): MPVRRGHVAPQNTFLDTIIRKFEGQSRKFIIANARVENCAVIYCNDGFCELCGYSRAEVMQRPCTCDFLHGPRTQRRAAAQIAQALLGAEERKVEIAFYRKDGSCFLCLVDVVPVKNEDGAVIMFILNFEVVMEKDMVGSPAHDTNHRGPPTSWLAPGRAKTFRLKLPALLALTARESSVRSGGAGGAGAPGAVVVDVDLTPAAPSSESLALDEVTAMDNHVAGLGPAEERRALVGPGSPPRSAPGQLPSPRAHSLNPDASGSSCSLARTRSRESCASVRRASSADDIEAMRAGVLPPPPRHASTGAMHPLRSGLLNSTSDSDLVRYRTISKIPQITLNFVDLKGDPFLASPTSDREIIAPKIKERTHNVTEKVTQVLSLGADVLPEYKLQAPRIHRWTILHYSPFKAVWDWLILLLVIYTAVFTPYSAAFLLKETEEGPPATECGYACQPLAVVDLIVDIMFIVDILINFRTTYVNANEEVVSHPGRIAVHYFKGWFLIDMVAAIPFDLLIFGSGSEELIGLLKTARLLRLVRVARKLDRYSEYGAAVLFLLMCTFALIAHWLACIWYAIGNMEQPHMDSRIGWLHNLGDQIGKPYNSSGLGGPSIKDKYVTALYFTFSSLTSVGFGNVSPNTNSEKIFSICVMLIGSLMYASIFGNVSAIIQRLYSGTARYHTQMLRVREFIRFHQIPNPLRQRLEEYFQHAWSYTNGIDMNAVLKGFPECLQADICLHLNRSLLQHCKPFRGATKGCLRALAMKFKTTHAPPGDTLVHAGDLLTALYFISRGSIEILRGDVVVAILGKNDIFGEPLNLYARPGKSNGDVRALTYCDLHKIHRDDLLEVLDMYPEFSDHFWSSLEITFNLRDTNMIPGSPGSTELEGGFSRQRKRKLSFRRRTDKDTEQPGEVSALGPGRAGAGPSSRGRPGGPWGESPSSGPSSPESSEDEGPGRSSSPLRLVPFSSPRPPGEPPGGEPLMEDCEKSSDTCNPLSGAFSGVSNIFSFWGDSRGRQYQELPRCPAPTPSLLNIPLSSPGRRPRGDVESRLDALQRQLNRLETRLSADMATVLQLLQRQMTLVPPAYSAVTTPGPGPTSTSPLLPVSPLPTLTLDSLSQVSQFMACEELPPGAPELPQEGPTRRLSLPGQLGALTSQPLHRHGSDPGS
Cytochrome P450 2C9 (Homo sapiens), sequence (P11712 whole entry, looked up): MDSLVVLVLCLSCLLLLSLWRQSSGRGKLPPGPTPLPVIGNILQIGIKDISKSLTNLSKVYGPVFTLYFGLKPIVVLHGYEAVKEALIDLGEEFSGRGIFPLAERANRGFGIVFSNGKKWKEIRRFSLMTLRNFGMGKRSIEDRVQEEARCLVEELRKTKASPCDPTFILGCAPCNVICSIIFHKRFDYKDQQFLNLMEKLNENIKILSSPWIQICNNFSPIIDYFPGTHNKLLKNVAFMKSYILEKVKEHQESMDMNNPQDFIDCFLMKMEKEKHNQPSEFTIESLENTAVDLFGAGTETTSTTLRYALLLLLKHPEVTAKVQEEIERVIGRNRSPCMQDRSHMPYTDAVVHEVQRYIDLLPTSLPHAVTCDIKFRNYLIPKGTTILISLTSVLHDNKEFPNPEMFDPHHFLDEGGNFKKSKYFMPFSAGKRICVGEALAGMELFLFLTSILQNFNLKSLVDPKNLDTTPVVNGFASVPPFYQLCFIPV
Cytochrome P450 2C19 (Homo sapiens), sequence (P33261 whole entry, looked up): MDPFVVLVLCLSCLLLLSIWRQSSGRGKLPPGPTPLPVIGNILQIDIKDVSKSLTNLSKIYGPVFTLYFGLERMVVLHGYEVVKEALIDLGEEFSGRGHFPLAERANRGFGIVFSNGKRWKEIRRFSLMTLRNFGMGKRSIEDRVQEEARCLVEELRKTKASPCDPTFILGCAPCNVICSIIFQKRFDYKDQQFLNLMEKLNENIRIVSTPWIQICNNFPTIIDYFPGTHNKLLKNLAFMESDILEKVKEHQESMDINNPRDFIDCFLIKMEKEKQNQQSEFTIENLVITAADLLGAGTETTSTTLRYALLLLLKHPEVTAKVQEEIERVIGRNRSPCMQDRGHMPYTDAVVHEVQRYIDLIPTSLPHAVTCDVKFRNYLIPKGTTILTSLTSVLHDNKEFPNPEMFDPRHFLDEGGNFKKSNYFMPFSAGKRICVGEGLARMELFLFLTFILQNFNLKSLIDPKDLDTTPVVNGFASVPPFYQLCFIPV
Cytochrome P450 2D6 (Homo sapiens), sequence (P10635 whole entry, looked up): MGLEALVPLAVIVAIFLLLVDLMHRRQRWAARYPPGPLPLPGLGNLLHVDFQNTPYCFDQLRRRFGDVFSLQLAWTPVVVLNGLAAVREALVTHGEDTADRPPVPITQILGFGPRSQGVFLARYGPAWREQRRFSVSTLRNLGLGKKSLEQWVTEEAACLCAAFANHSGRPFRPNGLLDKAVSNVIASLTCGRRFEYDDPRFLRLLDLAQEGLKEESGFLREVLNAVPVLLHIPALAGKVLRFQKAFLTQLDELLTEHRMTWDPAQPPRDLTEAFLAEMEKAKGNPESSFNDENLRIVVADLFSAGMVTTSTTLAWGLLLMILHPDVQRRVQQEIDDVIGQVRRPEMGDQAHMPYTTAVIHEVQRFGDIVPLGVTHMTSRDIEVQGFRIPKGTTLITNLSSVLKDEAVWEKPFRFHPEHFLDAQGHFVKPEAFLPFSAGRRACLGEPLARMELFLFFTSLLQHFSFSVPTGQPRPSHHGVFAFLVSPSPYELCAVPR
Nuclear receptor subfamily 1 group I member 2 (Homo sapiens), sequence (O75469 whole entry, looked up): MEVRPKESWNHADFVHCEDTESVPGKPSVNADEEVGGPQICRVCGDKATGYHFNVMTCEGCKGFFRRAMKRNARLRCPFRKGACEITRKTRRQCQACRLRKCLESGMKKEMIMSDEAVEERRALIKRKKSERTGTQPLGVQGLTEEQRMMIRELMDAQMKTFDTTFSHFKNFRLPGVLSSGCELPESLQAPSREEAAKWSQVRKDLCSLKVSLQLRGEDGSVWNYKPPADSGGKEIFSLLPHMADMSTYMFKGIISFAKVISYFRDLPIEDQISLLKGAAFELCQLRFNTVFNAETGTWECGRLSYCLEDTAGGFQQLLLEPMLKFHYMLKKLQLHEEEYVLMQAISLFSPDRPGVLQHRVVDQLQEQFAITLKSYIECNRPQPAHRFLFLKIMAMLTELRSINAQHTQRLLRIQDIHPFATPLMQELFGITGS
Cytochrome P450 1A2 (Homo sapiens), sequence (P05177 whole entry, looked up): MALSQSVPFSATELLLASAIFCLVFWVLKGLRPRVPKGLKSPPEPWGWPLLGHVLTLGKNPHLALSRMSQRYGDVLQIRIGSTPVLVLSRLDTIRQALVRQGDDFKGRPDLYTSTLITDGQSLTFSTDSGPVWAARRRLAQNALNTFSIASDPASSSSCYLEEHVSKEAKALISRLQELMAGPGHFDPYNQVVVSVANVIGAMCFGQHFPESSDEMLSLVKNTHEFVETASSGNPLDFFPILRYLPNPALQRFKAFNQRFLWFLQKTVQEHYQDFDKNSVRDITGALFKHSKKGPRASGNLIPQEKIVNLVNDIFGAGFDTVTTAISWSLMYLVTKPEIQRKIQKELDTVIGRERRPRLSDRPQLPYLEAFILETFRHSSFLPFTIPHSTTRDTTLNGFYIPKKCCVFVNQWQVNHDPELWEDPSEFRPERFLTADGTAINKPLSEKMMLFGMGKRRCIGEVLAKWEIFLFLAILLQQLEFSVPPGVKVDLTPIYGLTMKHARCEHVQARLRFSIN
Nuclear receptor subfamily 1 group I member 2 (Rattus norvegicus), sequence (Q9R1A7 whole entry, looked up): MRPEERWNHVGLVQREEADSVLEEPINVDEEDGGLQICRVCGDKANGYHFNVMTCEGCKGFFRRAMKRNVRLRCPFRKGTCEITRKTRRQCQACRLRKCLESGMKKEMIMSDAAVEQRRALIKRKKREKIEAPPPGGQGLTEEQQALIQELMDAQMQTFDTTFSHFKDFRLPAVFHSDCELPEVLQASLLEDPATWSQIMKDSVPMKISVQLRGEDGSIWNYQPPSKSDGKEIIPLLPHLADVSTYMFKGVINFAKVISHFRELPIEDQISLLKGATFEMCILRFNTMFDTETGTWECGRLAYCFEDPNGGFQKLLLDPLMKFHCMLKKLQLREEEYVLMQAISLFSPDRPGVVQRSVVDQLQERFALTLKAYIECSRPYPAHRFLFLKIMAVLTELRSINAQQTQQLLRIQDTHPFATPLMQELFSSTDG

OC1(c2ccc(Cl)cc2)CCNCC1
active: Potency [11] 5.49 µM
inactive: outcome [1] | outcome [2] | outcome [3] | outcome [4] | outcome [5] | outcome [6] | outcome [7] | Potency [8] | outcome [9] | Potency [10] | Potency [12]

c1ccc(-c2nn[nH]n2)cc1
inactive: outcome [1] | outcome [2] | outcome [3] | outcome [4] | outcome [5] | outcome [6] | outcome [7] | Potency [8] | outcome [9] | Potency [10] | Potency [11] | Potency [13] | Potency [14] | Potency [12]

N#Cc1cscn1
inactive: outcome [1] | outcome [2] | outcome [3] | outcome [4] | outcome [5] | outcome [6] | outcome [7] | Potency [8] | outcome [9] | Potency [10] | Potency [11] | Potency [13] | Potency [15] | Potency [16] | Potency [14] | Potency [12]

CC(O)COC(C)(C)C (stereo not drawn)
inactive: outcome [1] | outcome [2] | outcome [3] | outcome [4] | outcome [5] | outcome [6] | outcome [7] | Potency [8] | outcome [9] | Potency [10] | Potency [14] | Potency [12]

CCCCCCCCCCCCCCC(=O)NC(CO)CCCCCCCCCCCCCC (stereo not drawn)
active: Potency [16] 63.8 µM
inactive: outcome [1] | outcome [2] | outcome [3] | outcome [4] | outcome [5] | outcome [6] | outcome [7] | Potency [8] | outcome [17] | outcome [9] | Potency [10] | Potency [13] | Potency [14] | Potency [12]

CC1(C)CC(OC(=O)CCCCCCCCC(=O)OC2CC(C)(C)NC(C)(C)C2)CC(C)(C)N1
inactive: viability change, negative = cytotoxic [1] -1.01% [at 15.8 µM] | activity change, negative = cytotoxicity [2] 11.9% [at 15.8 µM] | activation [3] 0.453% [at 15.8 µM] | activity, negative = inhibition [4] 0.698% [at 10.5 µM] | activation [5] 0.325% [at 11.8 µM] | caspase activation [7] 0.485% [at 19 µM] | activity change, negative = cytotoxicity [8] -1.35% [at 19 µM] | activity change, negative = cytotoxicity [9] -0.861% [at 19 µM] | activation [10] 26.4% [at 19 µM] | activity change, negative = inhibition [11] -17.8% [at 23.6 µM] | activity change, negative = inhibition [15] -10.9% [at 23.6 µM] | activity change, negative = inhibition [14] -0.993% [at 15.8 µM]

CC(=O)CC(=O)OC(C)(C)C
inactive: outcome [1] | outcome [2] | outcome [3] | outcome [5] | outcome [6] | outcome [7] | Potency [8] | outcome [17] | outcome [9] | Potency [11] | Potency [13] | Potency [15] | Potency [14] | Potency [12]

CCCCCCCCCCOC(C)=O
inactive: outcome [1] | outcome [2] | outcome [3] | outcome [5] | outcome [6] | outcome [7] | Potency [8] | outcome [17] | outcome [9] | Potency [10] | Potency [15] | Potency [16] | Potency [14] | Potency [12]

CCOc1cccc(N)c1
active: Potency [13] 6.3 µM | Potency [16] 35.4 µM | Potency [12] 2.23 µM
inactive: outcome [1] | outcome [2] | outcome [3] | outcome [5] | outcome [6] | outcome [7] | Potency [8] | outcome [17] | outcome [9] | Potency [10]

C=Cc1ccc(C(C)(C)C)cc1
inactive: outcome [1] | outcome [2] | outcome [3] | outcome [4] | outcome [5] | outcome [6] | Potency [8] | outcome [17] | outcome [9] | Potency [10] | Potency [11] | Potency [15] | Potency [16] | Potency [14] | Potency [12]

NC(=O)[C@@H]1CSSCCC(=O)N[C@@H](CCCCN=C(N)N)C(=O)NCC(=O)N[C@@H](CC(=O)O)C(=O)N[C@@H](Cc2c[nH]c3ccccc23)C(=O)N2CCC[C@H]2C(=O)N1 ([Mpa][hArg]GDWPC-NH2; disulfide 1-7)
active: Potency [8] 10.6 µM
inactive: outcome [1] | outcome [2] | outcome [3] | outcome [5] | outcome [6] | outcome [7] | outcome [17] | outcome [9] | Potency [10] | max activation [18] -0.95% | Potency [19] | Potency [11] | Potency [13] | Potency [15] | Potency [14] | Potency [12]

CCO[Si](CC)(OCC)OCC
active: Potency [10] 15.4 µM | Potency [12] 7.1 µM
inactive: outcome [1] | outcome [2] | outcome [3] | outcome [4] | outcome [5] | outcome [6] | Potency [8] | outcome [17] | outcome [9] | Potency [13] | Potency [16] | Potency [14]

O=C(O)CONC(=O)c1ccccc1
inactive: outcome [1] | outcome [2] | outcome [3] | outcome [4] | outcome [5] | outcome [6] | Potency [8] | outcome [17] | outcome [9] | Potency [10] | Potency [11] | Potency [15] | Potency [16] | Potency [14] | Potency [12]
